Results on nine molecules are retold here after PubChem BioAssay (NCI).

Some test systems named below: RPMI-8226 leukemia; OVCAR-8 ovarian; OVCAR-5 ovarian; OVCAR-4 ovarian; SK-OV-3 ovarian; IGROV1 ovarian; OVCAR-3 ovarian; HS 578T breast; NCI/ADR-RES ovarian; T-47D breast; BT-549 breast; MDA-MB-435 melanoma; SW-620 colon; MCF7 breast; HCT-116 colon; KM12 colon; HCC-2998 colon.
What all share (assay): NCI-60 one-dose screen, 48 h (100 = growth as untreated, 0 = no growth, -100 = all killed)
What all share (conditions): 10 µM unless noted

About 83,000 compounds went through this panel and 20% of them were active in at least one assay; those are over-represented in the sample as a whole.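 Results are percent growth after 48 hours of single-concentration exposure. 100 means growth as in untreated cells, lower positive values show inhibition; negative values down to -100 show cell death.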 Unmarked numbers belong to inactive results. Calls of active or inactive are those of the source. How the source made its calls: active means growth percent below 10; inactive means the rest.

Consider `N#Cc1ccc(NC(=O)Nc2ccc(Oc3ccc(NC(=O)Nc4ccc(C#N)cc4)cc3)cc2)cc1`, for which the growth in the experiment on RPMI-8226 leukemia is -56.2% (active); in the experiment on OVCAR-8 ovarian, 31%; in the experiment on OVCAR-5 ovarian, 47.4%; in the experiment on OVCAR-4 ovarian, 33.8%; in the experiment on SK-OV-3 ovarian, 58.7%; with IGROV1 ovarian, -21.5% (active). Further, the growth in the experiment on OVCAR-3 ovarian is 11.1%; in the experiment on HS 578T breast, 38.9%; in the experiment with NCI/ADR-RES ovarian it was 48.9%; in the experiment on T-47D breast it was 2.9% (active); in the experiment on BT-549 breast, -15.5% (active); in the experiment on MDA-MB-435 melanoma, 35.6%. Besides, the growth with SW-620 colon is 15.8%; in the experiment with MCF7 breast it was 20.5%; in the experiment on HCT-116 colon, 5.73% (active); in the experiment on KM12 colon it was 9.37% (active).
As to `O=C(/C(=C/c1ccc([N+](=O)[O-])cc1)c1ccccc1)c1ccccc1`, the growth in the experiment on RPMI-8226 leukemia is -10.5% (active); with OVCAR-8 ovarian it was 8.51% (active); with OVCAR-5 ovarian it was 76.3%; in the experiment with OVCAR-4 ovarian, 57.8%; with SK-OV-3 ovarian, 92.7%; in the experiment with IGROV1 ovarian, 74.1%. Further, the growth is 16.4% with OVCAR-3 ovarian; 57.9% with HS 578T breast; 46.5% in the experiment on NCI/ADR-RES ovarian; 72% with T-47D breast; 15.5% in the experiment with BT-549 breast; 10.9% with MDA-MB-435 melanoma. The growth is 11.7% in the experiment with SW-620 colon, 26.4% with MCF7 breast, 6.38% (active) in the experiment with HCT-116 colon and 19.6% with KM12 colon.
With `CC(C)[C@]12O[C@H]1[C@@H]1O[C@]13[C@]1(O[C@H]1C[C@H]1C4=C(CC[C@@]13C)C(=O)OC4)[C@@H]2OC(=O)CN(C)C`, the growth in the experiment on RPMI-8226 leukemia was 14.7%; in the experiment on OVCAR-8 ovarian, 14.9%; with OVCAR-5 ovarian it was 26.7%; in the experiment with OVCAR-4 ovarian it was 21.1%; in the experiment with SK-OV-3 ovarian it was 52.1%; in the experiment on IGROV1 ovarian it was -17.1% (active). Besides, the growth was -1.74% (active) in the experiment on OVCAR-3 ovarian; -0.647% (active) in the experiment with HS 578T breast; -5.71% (active) in the experiment with NCI/ADR-RES ovarian; 27.2% with T-47D breast; -18.2% (active) with BT-549 breast; -76.4% (active) in the experiment on MDA-MB-435 melanoma. In addition, the growth is 0.523% (active) with SW-620 colon, 18.1% in the experiment on MCF7 breast, 4.59% (active) in the experiment with HCT-116 colon and 2.83% (active) in the experiment with KM12 colon.
As for `COc1ccc2nc(NC(=O)c3cc(-c4ccc(F)cc4)n4nc(-c5ccccc5)cc4n3)sc2c1`, the growth with RPMI-8226 leukemia was 83.5%; in the experiment on OVCAR-8 ovarian, 53.5%; with OVCAR-5 ovarian it was 85.6%; in the experiment on OVCAR-4 ovarian, 59.1%; in the experiment on SK-OV-3 ovarian, 67.6%; in the experiment with IGROV1 ovarian, 101%. Also, the growth in the experiment with OVCAR-3 ovarian was 67.9%; in the experiment on HS 578T breast it was 79.9%; with NCI/ADR-RES ovarian, 70.9%; with T-47D breast, 89.5%; in the experiment on BT-549 breast it was 53.5%; in the experiment with MDA-MB-435 melanoma it was 96.2%. In addition, the growth is 94.7% in the experiment on SW-620 colon; 86.8% with MCF7 breast; 61.5% with HCT-116 colon; 98.6% with HCC-2998 colon; 74.1% in the experiment with KM12 colon.
Turning to `COc1cc(NC(=O)c2cc3ccccc3cc2O)c(OC)cc1Cl`, the growth was -48.7% (active) with RPMI-8226 leukemia; 7.08% (active) with OVCAR-8 ovarian; 2.16% (active) in the experiment on OVCAR-5 ovarian; 38.4% in the experiment on OVCAR-4 ovarian; -14.9% (active) in the experiment with SK-OV-3 ovarian; -31% (active) in the experiment with IGROV1 ovarian. For the same molecule, the growth in the experiment on OVCAR-3 ovarian was 10.7%; in the experiment on HS 578T breast it was 51.7%; in the experiment on NCI/ADR-RES ovarian, -20.6% (active); in the experiment with T-47D breast, 4.25% (active); with BT-549 breast, -24.3% (active); in the experiment on MDA-MB-435 melanoma it was 3.67% (active). Moreover, the growth with SW-620 colon is 17.5%; in the experiment with MCF7 breast, 2.91% (active); with HCT-116 colon, -21.3% (active); with HCC-2998 colon, -40.4% (active); in the experiment on KM12 colon it was 5.63% (active).
Take `CC(=O)Oc1ccc(C2OC(c3ccc4ccccc4c3OC(C)=O)=NN2C(C)=O)c(OC(C)=O)c1` (stereo not drawn): the growth in the experiment with RPMI-8226 leukemia was 21.2%; in the experiment on OVCAR-8 ovarian it was 8.13% (active); in the experiment with OVCAR-5 ovarian, 63.2%; with OVCAR-4 ovarian it was 32.2%; in the experiment on SK-OV-3 ovarian, 27.6%; with IGROV1 ovarian, 20.3%. Besides, the growth with OVCAR-3 ovarian was 18.7%; in the experiment on HS 578T breast, 59.7%; in the experiment with NCI/ADR-RES ovarian it was 11.1%; with T-47D breast it was 25%; in the experiment on BT-549 breast, 31%; in the experiment on MDA-MB-435 melanoma, 33.6%. Also, the growth in the experiment on SW-620 colon is 32%; in the experiment with MCF7 breast, 15.6%; in the experiment on HCT-116 colon, 20.6%; in the experiment on KM12 colon, 19.7%.
As for `O=C(Cn1ccnc1)NC(c1ccccc1)c1ccccc1`, the growth was 108% with RPMI-8226 leukemia; 102% in the experiment with OVCAR-8 ovarian; 83.5% in the experiment with OVCAR-5 ovarian; 105% in the experiment on OVCAR-4 ovarian; 114% in the experiment on SK-OV-3 ovarian; 106% in the experiment on IGROV1 ovarian. Further, the growth in the experiment on OVCAR-3 ovarian was 116%; in the experiment on HS 578T breast it was 102%; in the experiment with NCI/ADR-RES ovarian, 102%; in the experiment with T-47D breast, 101%; with BT-549 breast it was 105%; in the experiment with MDA-MB-435 melanoma, 99.4%. In addition, the growth with SW-620 colon is 106%; in the experiment on MCF7 breast, 100%; in the experiment on HCT-116 colon, 106%; in the experiment on HCC-2998 colon, 97.6%; in the experiment with KM12 colon it was 103%.
As for `COC(=O)CCC1=C(C)C(C)=N/C1=C\c1[nH]c(-c2ccc[nH]2)cc1OC`, the growth was -61.8% (active) in the experiment on RPMI-8226 leukemia; 5.55% (active) in the experiment on OVCAR-8 ovarian; 22.7% in the experiment on OVCAR-5 ovarian; 11.8% in the experiment with OVCAR-4 ovarian; 16.2% in the experiment on SK-OV-3 ovarian; 18.4% in the experiment with IGROV1 ovarian. Further, the growth is -34.5% (active) with OVCAR-3 ovarian; -6.06% (active) in the experiment with HS 578T breast; 6.26% (active) in the experiment on NCI/ADR-RES ovarian; 7.35% (active) in the experiment with T-47D breast; 29.2% in the experiment on BT-549 breast; -5.95% (active) with MDA-MB-435 melanoma. Further, the growth is 7.46% (active) in the experiment on SW-620 colon; 4.8% (active) with MCF7 breast; -59.8% (active) with HCT-116 colon; 12.5% in the experiment on HCC-2998 colon; 12.7% with KM12 colon.
Consider `COC1=CC(c2ccc[nH]2)=N/C1=C\c1[nH]c(C)c(C(=O)CCC(=O)Oc2ccc3c(c2)CCC2C3CC[C@]3(C)C(=O)CC[C@@H]23)c1C` (stereo partly drawn), for which the growth with RPMI-8226 leukemia is 68.3%; in the experiment with OVCAR-8 ovarian it was 80.8%; in the experiment on OVCAR-5 ovarian it was 55.6%; in the experiment on OVCAR-4 ovarian, 67.7%; in the experiment on SK-OV-3 ovarian it was 85.5%; in the experiment on IGROV1 ovarian it was 79.5%. For the same molecule, the growth in the experiment on OVCAR-3 ovarian is 89.1%; in the experiment with HS 578T breast it was 69.8%; in the experiment on NCI/ADR-RES ovarian, 82.3%; in the experiment on T-47D breast, 79.2%; with BT-549 breast, 70.2%; with MDA-MB-435 melanoma, 93.7%. For the same molecule, the growth is 27.9% in the experiment with SW-620 colon, 50.2% with MCF7 breast, 20.3% in the experiment with HCT-116 colon and 53.6% with KM12 colon.
